Legend:
[1] = target: Sphingosine kinase 1 (Homo sapiens) (UniProt Q9NYA1); details: at 1 µM;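 also: mean SPHK1 inhibition value reported from the GSK PKIS kinase panel screen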
[2] = target: T1, Sphingosine kinase 2 (Homo sapiens) (UniProt Q9NRA0); details: at 0.1 µM
T1 sequence (whole entry): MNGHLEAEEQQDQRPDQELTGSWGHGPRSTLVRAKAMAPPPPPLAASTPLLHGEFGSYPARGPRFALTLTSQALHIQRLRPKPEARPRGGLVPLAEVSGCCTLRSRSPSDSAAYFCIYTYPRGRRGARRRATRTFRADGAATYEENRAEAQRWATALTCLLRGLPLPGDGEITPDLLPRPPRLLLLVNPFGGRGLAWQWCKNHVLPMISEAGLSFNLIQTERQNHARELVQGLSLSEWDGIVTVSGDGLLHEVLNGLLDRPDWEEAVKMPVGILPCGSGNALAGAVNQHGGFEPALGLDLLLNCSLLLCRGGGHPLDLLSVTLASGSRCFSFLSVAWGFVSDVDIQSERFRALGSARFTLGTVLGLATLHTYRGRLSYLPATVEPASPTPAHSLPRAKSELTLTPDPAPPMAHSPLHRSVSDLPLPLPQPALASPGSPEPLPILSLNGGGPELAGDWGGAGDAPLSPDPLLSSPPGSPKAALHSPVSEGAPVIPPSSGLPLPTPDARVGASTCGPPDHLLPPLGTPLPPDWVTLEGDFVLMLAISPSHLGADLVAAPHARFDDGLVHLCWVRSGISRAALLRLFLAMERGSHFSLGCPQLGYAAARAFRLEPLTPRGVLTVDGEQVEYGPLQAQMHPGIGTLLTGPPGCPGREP

[3] = target: T1, Sphingosine kinase 2 (Homo sapiens); details: at 1 µM
[4] = target: Casein kinase II subunit alpha (Homo sapiens) (UniProt P68400); details: at 0.1 µM
Sequence of Casein kinase II subunit alpha (Homo sapiens) (P68400 whole entry, looked up): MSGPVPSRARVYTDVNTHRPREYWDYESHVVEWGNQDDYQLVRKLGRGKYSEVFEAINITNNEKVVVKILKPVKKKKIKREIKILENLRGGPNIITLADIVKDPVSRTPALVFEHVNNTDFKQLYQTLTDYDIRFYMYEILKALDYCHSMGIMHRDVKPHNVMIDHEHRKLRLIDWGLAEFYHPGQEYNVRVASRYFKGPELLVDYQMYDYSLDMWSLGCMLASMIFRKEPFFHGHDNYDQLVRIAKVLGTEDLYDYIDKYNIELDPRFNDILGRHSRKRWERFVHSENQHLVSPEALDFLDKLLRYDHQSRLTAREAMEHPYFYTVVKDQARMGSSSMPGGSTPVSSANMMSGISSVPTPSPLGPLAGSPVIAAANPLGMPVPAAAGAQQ

[5] = target: Casein kinase II subunit alpha (Homo sapiens) (UniProt P68400); details: at 1 µM
[6] = target: T2, Inhibitor of nuclear factor kappa-B kinase subunit alpha (Homo sapiens) (UniProt O15111); details: at 0.1 µM
T2 sequence (whole entry): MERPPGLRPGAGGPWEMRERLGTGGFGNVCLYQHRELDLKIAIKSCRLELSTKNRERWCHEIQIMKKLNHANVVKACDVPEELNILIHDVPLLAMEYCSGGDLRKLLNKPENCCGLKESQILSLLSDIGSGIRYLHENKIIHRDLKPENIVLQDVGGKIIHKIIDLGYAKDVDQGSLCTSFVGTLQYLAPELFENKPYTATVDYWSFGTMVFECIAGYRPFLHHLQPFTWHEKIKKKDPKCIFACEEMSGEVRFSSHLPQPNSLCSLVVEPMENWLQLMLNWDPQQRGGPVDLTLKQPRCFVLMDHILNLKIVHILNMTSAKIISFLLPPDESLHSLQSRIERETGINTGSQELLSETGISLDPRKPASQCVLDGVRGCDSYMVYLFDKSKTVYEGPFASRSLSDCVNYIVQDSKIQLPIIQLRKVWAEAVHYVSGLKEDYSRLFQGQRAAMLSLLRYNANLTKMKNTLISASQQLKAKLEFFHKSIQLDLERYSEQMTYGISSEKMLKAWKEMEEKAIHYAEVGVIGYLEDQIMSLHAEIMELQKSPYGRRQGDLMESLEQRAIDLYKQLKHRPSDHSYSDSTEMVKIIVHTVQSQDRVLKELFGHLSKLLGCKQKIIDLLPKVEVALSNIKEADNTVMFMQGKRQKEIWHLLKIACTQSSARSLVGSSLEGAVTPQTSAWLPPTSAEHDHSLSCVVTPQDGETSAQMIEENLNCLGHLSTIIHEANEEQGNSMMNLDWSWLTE

[7] = target: T2, Inhibitor of nuclear factor kappa-B kinase subunit alpha (Homo sapiens); details: at 1 µM
[8] = target: T3, Inhibitor of nuclear factor kappa-B kinase subunit beta (Homo sapiens) (UniProt O14920); details: at 0.1 µM
T3 sequence (whole entry): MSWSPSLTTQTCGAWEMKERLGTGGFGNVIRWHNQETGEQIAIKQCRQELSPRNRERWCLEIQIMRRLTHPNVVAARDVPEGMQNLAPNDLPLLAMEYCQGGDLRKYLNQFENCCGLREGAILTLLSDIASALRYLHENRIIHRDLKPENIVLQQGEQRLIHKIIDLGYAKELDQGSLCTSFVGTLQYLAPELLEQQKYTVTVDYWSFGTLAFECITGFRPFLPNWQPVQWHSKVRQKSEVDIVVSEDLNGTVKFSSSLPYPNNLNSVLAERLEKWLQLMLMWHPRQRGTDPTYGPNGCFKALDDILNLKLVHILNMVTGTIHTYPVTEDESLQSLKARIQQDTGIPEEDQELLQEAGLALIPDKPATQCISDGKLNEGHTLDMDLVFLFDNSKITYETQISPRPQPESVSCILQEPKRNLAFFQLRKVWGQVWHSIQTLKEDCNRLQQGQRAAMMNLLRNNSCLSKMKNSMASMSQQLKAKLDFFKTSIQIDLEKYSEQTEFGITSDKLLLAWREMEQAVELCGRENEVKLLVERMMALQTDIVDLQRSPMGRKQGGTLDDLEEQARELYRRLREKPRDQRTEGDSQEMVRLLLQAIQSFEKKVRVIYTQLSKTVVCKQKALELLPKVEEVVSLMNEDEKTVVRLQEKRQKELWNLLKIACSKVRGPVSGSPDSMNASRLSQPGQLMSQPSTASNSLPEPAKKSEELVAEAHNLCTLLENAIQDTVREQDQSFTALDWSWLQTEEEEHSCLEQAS

[9] = target: T3, Inhibitor of nuclear factor kappa-B kinase subunit beta (Homo sapiens); details: at 1 µM
[10] = target: T4, Inhibitor of nuclear factor kappa-B kinase subunit epsilon (Homo sapiens) (UniProt Q14164); details: at 0.1 µM
T4 sequence (whole entry): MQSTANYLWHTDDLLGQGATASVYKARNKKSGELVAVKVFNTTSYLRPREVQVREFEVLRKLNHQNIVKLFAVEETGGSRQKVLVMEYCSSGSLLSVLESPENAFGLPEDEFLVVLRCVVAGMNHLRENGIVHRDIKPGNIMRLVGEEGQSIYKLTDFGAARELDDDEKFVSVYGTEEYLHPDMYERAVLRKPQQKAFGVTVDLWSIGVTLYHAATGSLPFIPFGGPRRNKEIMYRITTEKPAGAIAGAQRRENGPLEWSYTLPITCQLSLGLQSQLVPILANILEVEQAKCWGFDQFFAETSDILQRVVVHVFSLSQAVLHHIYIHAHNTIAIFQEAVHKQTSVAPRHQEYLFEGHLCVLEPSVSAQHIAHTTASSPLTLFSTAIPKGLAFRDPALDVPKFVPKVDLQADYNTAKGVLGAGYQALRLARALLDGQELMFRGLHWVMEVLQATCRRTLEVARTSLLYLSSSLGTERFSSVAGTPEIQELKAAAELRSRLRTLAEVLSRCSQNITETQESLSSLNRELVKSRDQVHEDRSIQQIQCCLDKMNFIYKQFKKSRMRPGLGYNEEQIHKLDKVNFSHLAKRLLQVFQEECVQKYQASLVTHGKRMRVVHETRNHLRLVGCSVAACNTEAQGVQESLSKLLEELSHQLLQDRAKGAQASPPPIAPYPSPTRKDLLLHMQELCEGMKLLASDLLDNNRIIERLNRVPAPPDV

[11] = target: T4, Inhibitor of nuclear factor kappa-B kinase subunit epsilon (Homo sapiens); details: at 1 µM
[12] = target: T5, Serine/threonine-protein kinase Nek1 (Homo sapiens) (UniProt Q96PY6); details: at 0.1 µM
T5 sequence (whole entry): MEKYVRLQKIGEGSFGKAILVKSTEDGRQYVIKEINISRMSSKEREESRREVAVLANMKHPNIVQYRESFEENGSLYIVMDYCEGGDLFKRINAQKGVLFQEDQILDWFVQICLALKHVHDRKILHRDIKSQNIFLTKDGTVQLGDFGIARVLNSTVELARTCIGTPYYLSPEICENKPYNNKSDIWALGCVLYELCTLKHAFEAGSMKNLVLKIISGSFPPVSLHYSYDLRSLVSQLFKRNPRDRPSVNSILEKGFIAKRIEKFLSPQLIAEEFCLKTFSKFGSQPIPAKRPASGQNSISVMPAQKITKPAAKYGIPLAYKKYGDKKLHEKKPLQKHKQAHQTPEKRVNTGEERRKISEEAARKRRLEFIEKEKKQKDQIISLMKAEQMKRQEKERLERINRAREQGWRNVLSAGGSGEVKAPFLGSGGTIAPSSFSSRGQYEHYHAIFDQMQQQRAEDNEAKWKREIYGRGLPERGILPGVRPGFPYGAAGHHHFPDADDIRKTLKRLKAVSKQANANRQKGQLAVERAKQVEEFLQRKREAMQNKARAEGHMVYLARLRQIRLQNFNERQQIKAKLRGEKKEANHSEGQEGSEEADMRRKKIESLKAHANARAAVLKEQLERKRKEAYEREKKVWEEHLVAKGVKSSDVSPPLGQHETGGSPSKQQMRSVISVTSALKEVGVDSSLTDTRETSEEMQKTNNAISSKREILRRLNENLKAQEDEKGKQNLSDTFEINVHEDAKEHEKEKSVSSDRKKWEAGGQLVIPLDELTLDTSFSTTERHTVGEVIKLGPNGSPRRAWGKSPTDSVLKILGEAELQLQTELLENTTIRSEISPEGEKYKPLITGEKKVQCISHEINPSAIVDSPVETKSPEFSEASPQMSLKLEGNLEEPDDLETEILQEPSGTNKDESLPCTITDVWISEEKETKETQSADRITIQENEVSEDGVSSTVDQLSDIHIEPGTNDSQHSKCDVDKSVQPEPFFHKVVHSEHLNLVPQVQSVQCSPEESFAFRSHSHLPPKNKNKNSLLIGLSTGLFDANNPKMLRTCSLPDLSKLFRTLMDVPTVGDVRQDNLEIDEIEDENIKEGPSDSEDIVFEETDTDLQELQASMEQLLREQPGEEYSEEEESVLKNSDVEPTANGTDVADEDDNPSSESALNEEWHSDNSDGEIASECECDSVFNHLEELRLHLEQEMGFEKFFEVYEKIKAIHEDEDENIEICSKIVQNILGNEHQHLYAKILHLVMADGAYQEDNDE

[13] = target: T5, Serine/threonine-protein kinase Nek1 (Homo sapiens); details: at 1 µM
[14] = target: T6, Serine/threonine-protein kinase Nek2 (Homo sapiens) (UniProt P51955); details: at 0.1 µM
T6 sequence (whole entry): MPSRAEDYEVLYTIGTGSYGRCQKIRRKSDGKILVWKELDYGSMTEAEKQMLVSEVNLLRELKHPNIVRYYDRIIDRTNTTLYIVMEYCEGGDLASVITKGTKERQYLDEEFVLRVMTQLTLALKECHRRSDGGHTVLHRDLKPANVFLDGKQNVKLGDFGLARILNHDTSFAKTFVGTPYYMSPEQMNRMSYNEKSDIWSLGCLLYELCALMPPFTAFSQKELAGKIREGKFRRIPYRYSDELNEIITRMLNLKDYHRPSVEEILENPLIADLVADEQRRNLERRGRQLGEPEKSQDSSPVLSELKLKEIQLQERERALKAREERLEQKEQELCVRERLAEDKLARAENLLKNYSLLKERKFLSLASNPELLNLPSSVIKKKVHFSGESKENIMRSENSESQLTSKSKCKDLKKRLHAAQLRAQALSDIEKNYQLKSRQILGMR

[15] = target: T6, Serine/threonine-protein kinase Nek2 (Homo sapiens); details: at 1 µM
[16] = target: Serine/threonine-protein kinase Nek6 (Homo sapiens) (UniProt Q9HC98); details: at 0.1 µM
Sequence of Serine/threonine-protein kinase Nek6 (Homo sapiens) (Q9HC98 whole entry): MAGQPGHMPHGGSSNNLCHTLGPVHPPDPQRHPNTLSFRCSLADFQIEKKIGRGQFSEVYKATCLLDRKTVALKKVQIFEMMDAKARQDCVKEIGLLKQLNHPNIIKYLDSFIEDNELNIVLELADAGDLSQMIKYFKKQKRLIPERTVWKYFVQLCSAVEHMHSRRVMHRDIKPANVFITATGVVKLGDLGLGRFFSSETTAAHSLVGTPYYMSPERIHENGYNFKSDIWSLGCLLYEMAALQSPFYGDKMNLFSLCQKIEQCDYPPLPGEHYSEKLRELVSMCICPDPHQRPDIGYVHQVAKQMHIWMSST

[17] = target: Serine/threonine-protein kinase Nek6 (Homo sapiens) (UniProt Q9HC98); details: at 1 µM
[18] = target: Serine/threonine-protein kinase Nek7 (Homo sapiens) (UniProt Q8TDX7); details: at 0.1 µM
Sequence of Serine/threonine-protein kinase Nek7 (Homo sapiens) (Q8TDX7 whole entry, looked up): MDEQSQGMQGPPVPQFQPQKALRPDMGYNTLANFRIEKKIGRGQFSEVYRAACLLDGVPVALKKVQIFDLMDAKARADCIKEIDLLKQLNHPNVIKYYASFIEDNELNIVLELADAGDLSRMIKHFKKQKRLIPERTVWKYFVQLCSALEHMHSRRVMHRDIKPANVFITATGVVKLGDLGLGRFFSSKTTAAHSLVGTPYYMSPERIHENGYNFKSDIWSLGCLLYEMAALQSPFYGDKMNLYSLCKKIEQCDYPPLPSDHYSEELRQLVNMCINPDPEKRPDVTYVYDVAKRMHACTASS

[19] = target: Serine/threonine-protein kinase Nek7 (Homo sapiens) (UniProt Q8TDX7); details: at 1 µM
[20] = target: T7, Serine/threonine-protein kinase Nek9 (Homo sapiens) (UniProt Q8TD19); details: at 0.1 µM;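 also: reported value is the mean percent inhibition of NEK9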
T7 sequence (whole entry): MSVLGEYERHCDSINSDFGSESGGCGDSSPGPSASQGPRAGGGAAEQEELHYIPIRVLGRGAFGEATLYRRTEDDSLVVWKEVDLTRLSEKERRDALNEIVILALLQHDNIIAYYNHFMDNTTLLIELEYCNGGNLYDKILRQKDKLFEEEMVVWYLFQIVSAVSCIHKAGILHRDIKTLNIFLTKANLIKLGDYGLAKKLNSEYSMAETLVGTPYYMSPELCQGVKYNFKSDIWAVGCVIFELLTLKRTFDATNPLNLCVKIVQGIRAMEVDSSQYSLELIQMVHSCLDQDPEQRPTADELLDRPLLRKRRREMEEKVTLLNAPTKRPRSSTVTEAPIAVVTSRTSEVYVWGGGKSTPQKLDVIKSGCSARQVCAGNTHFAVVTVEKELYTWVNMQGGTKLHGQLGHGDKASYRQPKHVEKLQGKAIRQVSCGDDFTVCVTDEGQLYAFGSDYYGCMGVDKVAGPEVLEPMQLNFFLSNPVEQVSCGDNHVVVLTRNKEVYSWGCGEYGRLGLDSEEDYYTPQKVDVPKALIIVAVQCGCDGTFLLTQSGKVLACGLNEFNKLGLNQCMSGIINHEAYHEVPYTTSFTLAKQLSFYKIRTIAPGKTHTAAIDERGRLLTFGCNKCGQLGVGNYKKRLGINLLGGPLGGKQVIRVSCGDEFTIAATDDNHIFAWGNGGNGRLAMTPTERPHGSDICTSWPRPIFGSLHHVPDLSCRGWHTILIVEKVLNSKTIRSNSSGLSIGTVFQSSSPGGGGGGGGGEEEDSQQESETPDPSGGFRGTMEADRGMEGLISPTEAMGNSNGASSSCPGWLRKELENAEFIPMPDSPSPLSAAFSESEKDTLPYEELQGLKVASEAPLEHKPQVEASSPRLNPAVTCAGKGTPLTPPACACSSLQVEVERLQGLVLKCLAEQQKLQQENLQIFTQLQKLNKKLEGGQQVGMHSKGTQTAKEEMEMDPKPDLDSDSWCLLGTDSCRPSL

Sequence of Sphingosine kinase 1 (Homo sapiens) (Q9NYA1 whole entry): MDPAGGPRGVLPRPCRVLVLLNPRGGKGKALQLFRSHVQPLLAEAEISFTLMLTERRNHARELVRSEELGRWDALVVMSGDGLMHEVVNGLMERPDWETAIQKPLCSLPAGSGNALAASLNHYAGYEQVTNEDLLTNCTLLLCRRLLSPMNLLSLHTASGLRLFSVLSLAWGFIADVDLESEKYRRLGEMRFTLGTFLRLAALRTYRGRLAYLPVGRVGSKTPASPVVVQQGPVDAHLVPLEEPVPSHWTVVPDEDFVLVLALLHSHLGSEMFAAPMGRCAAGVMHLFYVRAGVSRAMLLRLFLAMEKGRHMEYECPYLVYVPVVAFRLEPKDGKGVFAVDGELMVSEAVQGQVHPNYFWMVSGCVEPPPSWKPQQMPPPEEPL

Structure (SMILES) | inhibition [1] [%] | inhibition [2] [%] | inhibition [3] [%] | inhibition [4] [%] | inhibition [5] [%] | inhibition [6] [%] | inhibition [7] [%] | inhibition [8] [%] | inhibition [9] [%] | inhibition [10] [%] | inhibition [11] [%] | inhibition [12] [%] | inhibition [13] [%] | inhibition [14] [%] | inhibition [15] [%] | inhibition [16] [%] | inhibition [17] [%] | inhibition [18] [%] | inhibition [19] [%] | inhibition [20] [%]
COc1c(C(N)=O)cc(-c2ccc(Cl)cc2)cc1-c1ccc(S(N)(=O)=O)cc1 | 0.21 | -0.78 | 0.28 | 1.48 | 3.63 | 2.15 | 1.32 | 6.58 | 4.61 | 8.74 | 5.47 | 2.17 | 4.16 | 6.76 | 5.43 | 0.6 | 1.71 | 4.31 | 10.4 | 4.85
O=C(O[C@H]1CN[C@H](C#Cc2cc3ncnc(Nc4ccc5c(ccn5Cc5cc(F)ccc5F)c4)c3s2)C1)N1CCOCC1 | -2.46 | 0 | 1.37 | 7.47 | 0.25 | 8.85 | 10.1 | 7.42 | 9.24 | 6.23 | 3.8 | 2.94 | 1.91 | 2.01 | 7.68 | 4.81 | 1.23 | 4.67 | 3.63 | 4.24

— ChEMBL document CHEMBL1961873, “Compounds: GSK PKIS; Assays: Nanosyn kinase panel” (2012)
